Assay [1] in a line: antimalarial activity against Dd2 strain (AID 2302;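 active = growth inhibition above 50% at the single 2 µM test dose, taken to imply half-maximal potency below 2 µM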;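 also: 0% = DMSO untreated growth and 100% = chloroquine plus artemisinin killed control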). The conditions noted are these: P. falciparum Dd2 in RBCs, LDH growth readout, 72 h; at 2 µM; stronger effect = higher value.
Assay [2] in a line: HepG2 cytotoxicity, primary screen, cytotoxicity control for P. falciparum antimalarial project, cell-based, ATP luminescence (AID 2303;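 active = inhibition above 50%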;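 also: 0% = DMSO wells and 100% = digitonin-killed cells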). As to conditions: HepG2 viability, 24-48 h, at 10 µM, stronger effect = higher value.
In assay [3] the target is L-lactate dehydrogenase (Plasmodium falciparum (isolate CDC / Honduras)) (UniProt Q27743). The experiment in a line: PfLDH activity inhibition – cell lysate, 3D7 strain, counter-screen for P. falciparum growth inhibition project (AID 2304).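 Also: 0% = vehicle and 100% = reference inhibitor.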 As to conditions: P. falciparum 3D7 crude extract, LDH APAD/NBT absorbance; at 2 µM; stronger effect = higher value. (In general: A counterscreen serves to expose hits that act by an unwanted route or on another target.)

A short description of assay [4]: inhibition of 3D7 malaria parasite growth – strain 3D7 (AID 2306).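 Also: 0% = DMSO wells and 100% = chloroquine plus artemisinin control wells.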 The conditions noted are these: P. falciparum 3D7 erythrocytic growth, LDH absorbance, 72 h; at 2 µM; stronger effect = higher value.
The target of assay [5] is Calcium-dependent protein kinase 1 (Plasmodium falciparum (isolate 3D7)) (UniProt P62344). The assay is described as follows: PfCDPK1 kinase inhibitors, biochemical, TCAMS library (AID 1159585; cut-off not given, nearly all actives have IC50 up to about 0.98 µM;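 also: inhibitors leave more ATP so luminescence rises with inhibition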). As to conditions: recombinant PfCDPK1, Kinase-Glo ATP depletion luminescence. (Kinase-Glo measures the ATP left after a reaction by luminescence.)
Assay [6] addresses Plasmodium falciparum protein kinase 6 (PK6, PF3D7_1337100) (UniProt Q8IDW1). The assay is described as follows: PfPK6 kinase inhibitors, biochemical, TCAMS library (AID 1159586). As to conditions: recombinant PfPK6, Kinase-Glo ATP depletion luminescence.
For assay [7], the target named is Protein kinase 7 (PK7), Plasmodium falciparum 3D7 (PF3D7_0213400) (UniProt Q7YTF7). The experiment in a line: inhibition of Plasmodium PK7 catalytic activity – biochemical, TCAMS antimalarial set, Kinase-Glo luminescence (AID 1159587). The conditions noted are these: recombinant PfPK7, Kinase-Glo ATP depletion luminescence.
Assay [8] concerns the target Calcium-dependent protein kinase 4 (Plasmodium falciparum (isolate 3D7)) (UniProt Q8IBS5). The assay is described as follows: PfCDPK4 kinase inhibitors, biochemical, TCAMS library (AID 1159588; cut-off not given, nearly all actives have IC50 up to about 0.91 µM). As to conditions: recombinant PfCDPK4, Kinase-Glo ATP depletion luminescence.

A word on the inhibition: it is the drop in the measured response relative to a control, in per cent.

Values without a mark were called inactive. For some of these results: Results with a measured potency or affinity are listed apart. Activity calls are given as the source filed them. Unless noted, no rule for the calls is given here.

Chain of Calcium-dependent protein kinase 4 (Plasmodium falciparum (isolate 3D7)) (Q8IBS5 whole entry, looked up): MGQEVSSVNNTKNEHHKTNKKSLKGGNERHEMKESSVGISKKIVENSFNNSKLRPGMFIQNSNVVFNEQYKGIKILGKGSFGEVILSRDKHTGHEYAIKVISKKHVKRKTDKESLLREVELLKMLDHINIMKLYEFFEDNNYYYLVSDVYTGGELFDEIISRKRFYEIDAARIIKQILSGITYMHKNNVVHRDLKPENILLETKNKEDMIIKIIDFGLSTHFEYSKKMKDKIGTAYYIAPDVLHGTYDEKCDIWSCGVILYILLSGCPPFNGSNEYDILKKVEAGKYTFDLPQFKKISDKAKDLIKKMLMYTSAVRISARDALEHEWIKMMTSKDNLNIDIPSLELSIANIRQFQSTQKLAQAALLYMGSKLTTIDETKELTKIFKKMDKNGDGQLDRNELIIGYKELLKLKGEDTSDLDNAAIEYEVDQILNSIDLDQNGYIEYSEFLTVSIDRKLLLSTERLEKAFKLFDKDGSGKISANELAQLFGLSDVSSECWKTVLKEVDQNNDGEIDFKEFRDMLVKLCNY
Chain of Plasmodium falciparum protein kinase 6 (PK6, PF3D7_1337100) (Q8IDW1 1-305): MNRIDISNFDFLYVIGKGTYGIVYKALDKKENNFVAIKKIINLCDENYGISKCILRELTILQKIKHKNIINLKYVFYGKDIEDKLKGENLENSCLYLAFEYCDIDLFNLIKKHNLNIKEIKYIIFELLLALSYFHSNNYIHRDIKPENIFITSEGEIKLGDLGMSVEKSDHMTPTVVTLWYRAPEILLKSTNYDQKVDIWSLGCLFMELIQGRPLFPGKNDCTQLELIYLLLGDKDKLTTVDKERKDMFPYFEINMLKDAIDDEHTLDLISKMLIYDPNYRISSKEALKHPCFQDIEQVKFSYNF
Chain of L-lactate dehydrogenase (Plasmodium falciparum (isolate CDC / Honduras)) (Q27743 whole entry, looked up): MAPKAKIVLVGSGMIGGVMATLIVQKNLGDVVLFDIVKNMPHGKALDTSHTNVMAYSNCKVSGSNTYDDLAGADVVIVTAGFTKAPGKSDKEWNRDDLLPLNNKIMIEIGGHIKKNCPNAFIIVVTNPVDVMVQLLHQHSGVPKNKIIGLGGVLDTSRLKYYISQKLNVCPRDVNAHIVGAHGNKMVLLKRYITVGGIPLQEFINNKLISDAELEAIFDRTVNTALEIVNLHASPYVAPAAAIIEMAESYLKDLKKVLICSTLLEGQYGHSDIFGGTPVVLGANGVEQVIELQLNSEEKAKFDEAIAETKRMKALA
Chain of Protein kinase 7 (PK7), Plasmodium falciparum 3D7 (PF3D7_0213400) (Q7YTF7 1-343): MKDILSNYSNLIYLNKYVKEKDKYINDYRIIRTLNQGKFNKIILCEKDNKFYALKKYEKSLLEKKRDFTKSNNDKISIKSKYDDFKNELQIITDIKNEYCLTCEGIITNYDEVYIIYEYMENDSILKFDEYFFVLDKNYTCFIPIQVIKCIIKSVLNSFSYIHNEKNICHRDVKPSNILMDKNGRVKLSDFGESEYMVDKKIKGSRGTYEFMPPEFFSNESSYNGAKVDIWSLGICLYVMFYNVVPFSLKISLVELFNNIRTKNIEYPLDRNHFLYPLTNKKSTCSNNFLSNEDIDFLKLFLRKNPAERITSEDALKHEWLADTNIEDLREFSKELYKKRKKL
Chain of Calcium-dependent protein kinase 1 (Plasmodium falciparum (isolate 3D7)) (P62344 whole entry, looked up): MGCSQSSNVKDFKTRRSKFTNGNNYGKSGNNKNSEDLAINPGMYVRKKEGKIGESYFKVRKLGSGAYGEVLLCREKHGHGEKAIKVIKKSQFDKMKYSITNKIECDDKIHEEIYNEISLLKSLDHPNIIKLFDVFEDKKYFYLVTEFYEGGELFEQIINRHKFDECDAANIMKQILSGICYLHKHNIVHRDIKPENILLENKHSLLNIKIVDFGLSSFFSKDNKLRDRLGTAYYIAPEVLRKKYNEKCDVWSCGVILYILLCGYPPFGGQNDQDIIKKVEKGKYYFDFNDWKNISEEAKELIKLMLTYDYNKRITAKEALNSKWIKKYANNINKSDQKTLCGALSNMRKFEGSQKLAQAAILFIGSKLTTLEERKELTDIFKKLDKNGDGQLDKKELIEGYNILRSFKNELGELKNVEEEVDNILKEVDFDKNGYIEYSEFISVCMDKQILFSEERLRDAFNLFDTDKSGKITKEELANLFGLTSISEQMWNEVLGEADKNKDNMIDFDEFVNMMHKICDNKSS

With `COc1ccc2c(NN=Cc3ccccn3)ccnc2c1`, the figures for the growth inhibition in assay [1] and in assay [4] were 96% (active) and 102% (active), respectively. The inhibition in assay [2] is 14%; in assay [3] it was -2%. Besides, the result in assay [5], in assay [6], in assay [7] and in assay [8] was inactive.

For the compound `CC1(C)CN2CCCC2c2cc(NC(=O)/C=C/c3ccccc3Cl)ccc21` (stereo not given), the results for the growth inhibition in assay [1] and in assay [4] were 76% (active) and 88% (active), respectively. Besides, the inhibition was 20% in assay [2] and 0% in assay [3]. Besides, the result in assay [5], in assay [6], in assay [7] and in assay [8] was inactive.

On to `CCN1CCC(N(Cc2ccc(-c3ccc(C(F)(F)F)cc3)cc2)C(=O)CCCCn2c(CCc3cccc(F)c3F)nc(=O)c3ccccc32)CC1`, for which the growth inhibition in assay [1] is 77% (active); in assay [4] it was 90% (active). The inhibition in assay [2] was 54% (active); in assay [3] it was 4%. Besides, the result in assay [5], in assay [6], in assay [7] and in assay [8] was inactive.

`Cc1[nH]c2ccc(-c3ccc(OC(F)(F)F)cc3)cc2c(=O)c1C#N`: the growth inhibition in assay [1] was 97% (active); in assay [4] it was 98% (active). Also, the inhibition in assay [2] is -5%; in assay [3], -9%. Besides, the result in assay [5], in assay [6], in assay [7] and in assay [8] was inactive.

As for `CN(Cc1ccccc1)C1CCCN(c2cc(NC(=O)c3ccc(F)cc3)ccn2)C1` (stereo not given), the growth inhibition in assay [1] is 95% (active); in assay [4], 93% (active). The results for the inhibition in assay [2] and in assay [3] were 7% and 0%, respectively. Moreover, the outcome in assay [5], in assay [6], in assay [7] and in assay [8] was inactive.

(Values after PubChem BioAssay.)
